Bioassay records (PubChem)
Hits are enriched below; roughly 3.5% of the tested compounds scored in any of these assays.
TSHR ag: agonists of human thyroid stimulating hormone receptor; HEK293-CNG-TSHR cells (CNG channel as cAMP sensor), membrane potential dye, cAMP; hit rate 0.48% among 73,000; P16473; Potency, µM (top dose mostly 57.1 µM), usual class: activators; active = well fitted activation curve with a large enough effect in the main read-out, with a control signal flat, not every such curve was filed as active; inconclusive = small, poorly fitted or top-dose-only effect, or a change in a side signal; inactive = no such curve, though single readings can be large or run the other way; reference of the percent scale not stated here;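 note: the control signal comes from parental cells without the receptor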
Target sequence (P16473 whole entry, looked up): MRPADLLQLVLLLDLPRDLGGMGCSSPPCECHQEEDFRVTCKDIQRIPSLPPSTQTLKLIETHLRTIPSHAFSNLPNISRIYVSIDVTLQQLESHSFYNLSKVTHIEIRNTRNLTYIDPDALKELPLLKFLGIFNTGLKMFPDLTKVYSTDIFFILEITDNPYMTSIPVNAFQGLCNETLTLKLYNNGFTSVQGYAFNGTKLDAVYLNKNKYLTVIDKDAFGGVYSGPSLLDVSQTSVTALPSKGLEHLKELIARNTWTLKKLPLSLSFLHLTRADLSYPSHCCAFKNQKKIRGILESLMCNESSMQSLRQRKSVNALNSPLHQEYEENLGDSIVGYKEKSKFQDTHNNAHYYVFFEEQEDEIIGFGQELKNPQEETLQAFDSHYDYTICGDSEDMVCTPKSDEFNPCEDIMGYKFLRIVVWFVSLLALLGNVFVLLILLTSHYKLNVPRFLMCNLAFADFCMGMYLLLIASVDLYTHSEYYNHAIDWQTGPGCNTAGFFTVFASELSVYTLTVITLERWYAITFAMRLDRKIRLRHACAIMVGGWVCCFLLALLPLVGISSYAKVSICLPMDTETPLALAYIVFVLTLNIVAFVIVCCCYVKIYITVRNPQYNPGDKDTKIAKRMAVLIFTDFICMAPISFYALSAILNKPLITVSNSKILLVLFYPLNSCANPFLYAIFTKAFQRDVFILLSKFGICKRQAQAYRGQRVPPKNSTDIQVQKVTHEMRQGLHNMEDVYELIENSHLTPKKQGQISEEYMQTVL
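HEK 293 cells stably expressing TSHR and a cAMP-gated CNG channel; parental CNG-only cells as counterscreen. Cells preloaded 60 min with membrane potential dye plus 100 uM RO 20-1724, then compound 30 min; fluorescence read at 590 nm.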
Hsp90 Hop PPI: changes Hsp90-Hop TPR2A binding signal, up or down; hit rate 0.44% among 71,000; Potency, µM (titrated, usually from 57 µM); AID 595; AlphaScreen TPR2A-His6 binding biotin-Hsp90 C-terminal peptide; active = well fitted curve in either direction with a large enough effect; inconclusive = small, poorly fitted or top-dose-only effect, or another doubt
HEK293 cAMP cs: parental HEK293 cAMP activation (counter-screen). parental HEK293 CNG cAMP sensor, membrane potential fluorescence. Potency, µM (series often up to 57.1 µM), usual class: activators. hit rate 2.5% among 73,000. AID 938; note: nearly all actives have a fitted effect of over 55% in size
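Parental HEK 293 cells stably expressing a cAMP-gated CNG channel were loaded with membrane potential dye containing 100 uM RO 20-1724 for 60 min. Compound added for 30 min; depolarization read as fluorescence intensity at 590 nm.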
IkB sig inh: inhibitors of IkB signaling in ABC-DLBCL cells. ABC-DLBCL IkBa-CBG/CBR dual luciferase ratio, 4 h; response scale: scaled: untreated 0%, proteasome inhibitor 100%. Potency, µM (top dose mostly 57.1 µM). hit rate 0.04% among 110,000. AID 445; active = well fitted curve in the direction sought with a large enough effect in the signal ratio, not every such curve was filed as active; inconclusive = small, poorly fitted or top-dose-only effect, or a change in a side signal; the % refers to the signal ratio;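 note: the direction sought is a rising ratio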
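In this assay, an IκBα–CBG68 fusion accumulates when IKK-driven degradation is blocked; native CBR normalizes for cell number. OCI-Ly3 cells were treated 4 h with compound and doxycycline, then green and red light read after Chroma-Glo addition.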
CRE-bla Fsk: alters forskolin-stimulated CRE reporter signaling in CHO cells; AID 662; Potency, µM (titrated, usually from 38.2 µM), most hits filed as activators; hit rate 2.5% among 71,000; CHO CRE-bla reporter (cAMP response element driving beta-lactamase), forskolin EC10, beta-lactamase ratio; active = well fitted activation curve with a large enough effect in the signal ratio, with a control signal flat, not every such curve was filed as active; inconclusive = small, poorly fitted or top-dose-only effect, or effect the other way, or a change in a side signal; the % refers to the signal ratio
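qHTS titration format; CRE-bla CHO reporter; stimulus EC10 NKH 477, a water-soluble forskolin. Read: CCF4 460/530 nm ratio. Potency expressed as AC50 for activators or inhibitors.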
CHO tox 24h: reduces CRE-bla CHO cell viability after 24 hours. 120 tested, under 10 active. activity, negative = viability loss, % at 46.1 µM. shares compounds with CRE-bla Fsk. CRE-bla CHO viability, ATP luminescence, 24 h
CHO tox 40h: CHO cell toxicity at 40 h by ATP luminescence; shares compounds with CRE-bla Fsk; CRE-bla CHO viability, ATP luminescence, 40 h; Potency, µM, hits mostly inhibitors; 120 tested, under 10 active; AID 906
CREB luc CRC: boosts CRE luciferase signal in HEK293 cells. shares compounds with CRE-bla Fsk. HEK293 CRE-luc2P, NKH477 EC10 potentiation, luminescence, 4 h. Potency, µM (top dose mostly 38.3 µM), most hits filed as activators. hit rate 80% among 120. AID 907
Hits are given with their value; . = inactive; ? = inconclusive; / = not tested or not shown; [ ] = remark or other dose. Unless noted, calls come from the whole dose curve; as a rule, active = well fitted curve in the direction sought with a large enough effect; inconclusive = small, poorly fitted or top-dose-only effect, or another doubt; inactive = no such curve, though single readings can be large; an effect the other way counts as inactive or inconclusive.

SMILES	TSHR ag	Hsp90 Hop PPI	HEK293 cAMP cs	IkB sig inh	CRE-bla Fsk	CHO tox 24h	CHO tox 40h	CREB luc CRC
CCCCn1nc(NC(=O)c2cccs2)c2cc3ccccc3nc21	.	/	.	/	/	/	/	/
Nc1nc(CSc2n[nH]c(-c3ccccc3)n2)nc(Nc2ccccc2)n1	.	.	.	?	2µM	.	?	5.01µM
Cc1sc2nc(SCc3nc4ccccc4[nH]3)n(Cc3ccco3)c(=O)c2c1C	.	.	.	?	0.631µM	.	?	1.58µM
CNC[C@H](O)c1ccc(O)c(O)c1	/	.	/	.	.	/	/	/
Cc1nc(SCC(=O)Nc2ccc3c(c2)OCCO3)c2oc3ccccc3c2n1	3.98µM	.	.	.	0.251µM	.	.	5.01µM
[N-]=[N+]=N[C@@H]1[C@H](O)[C@H](CO)O[C@@H]1n1cnc2c(N)ncnc21	.[11.4 µM]	.[11 µM]	.[11.4 µM]	.[11.4 µM]	.[7.6 µM]	/	/	/
CCCCCOC(=O)c1[nH]c2c(c1C)C(=O)CC(c1ccco1)C2 (stereo not drawn)	/	.	.	?	0.0794µM	.	.	.
C/C(CCC(=O)OC[C@@H]1O[C@H](C#Cc2ccccc2)C=C[C@@H]1Oc1ccc(C)cc1)=N/OC[C@@H](O)[C@H]1O[C@H]2OC(C)(C)O[C@H]2[C@@H]1O	.[11.4 µM]	/	.[11.4 µM]	/	/	/	/	/
COc1ccc(C(c2nnnn2Cc2ccccc2)N2CCN(C(=O)c3ccco3)CC2)cc1 (stereo not drawn)	?	.	?	.	.	/	/	/
COc1cc(OC)cc(-c2nc(-c3ccccc3OC)no2)c1	?	.	?	.	.	/	/	/
CCN(c1ccc(C)cc1C)S(=O)(=O)c1nnc(NC(=O)c2ccc(F)cc2)s1	/	/	/	.	/	/	/	/
CCCCn1c(=O)c2oc3ccccc3c2n(CC(=O)Nc2cccc(Cl)c2C)c1=O	/	/	/	.	/	/	/	/
CCCC(=O)OC(=O)CCC	.	.	.	.	.	/	/	/
COc1ccc(OC)c(NS(=O)(=O)c2ccc(SC)cc2)c1	?	.	?	.	.	/	/	/
Cc1ccn2c(Nc3ccc4c(c3)OCCO4)c(-c3ccc(N(C)C)cc3)nc2c1	/	/	/	.	/	/	/	/
COc1cccc(Cn2c(=O)cnc3cnc(OC)nc32)c1	?	.	?	.[11.4 µM]	.	/	/	/
COC(=O)c1ccc(CSc2nc3c(cnn3-c3ccc(F)cc3)c(=O)[nH]2)o1	.	.	.	.	12.6µM	.	.	5.01µM
CCOc1ccc(C2=Nn3c(nnc3-c3ccccc3)SC2)cc1Cl	.	.	.	.	0.0794µM	.	.	1.58µM
COc1ccc(C2=Nn3c(nnc3-c3ccccc3OC)SC2)cc1OC	10µM	.	.	.	1.26µM	?	.	0.0398µM
Cc1nc(N)nc2ccccc12	.[11.4 µM]	.[11 µM]	.[11.4 µM]	.[11.4 µM]	.[7.6 µM]	/	/	/
CC(=O)O[C@@H]1[C@H]([N+]2(C)CCCCC2)C[C@@H]2[C@@H]3CC[C@@H]4C[C@@H](OC(C)=O)[C@H]([N+]5(C)CCCCC5)C[C@@]4(C)[C@H]3CC[C@]21C	.	.	.	.	.	/	/	/
COC(=O)[C@@]1(Cc2ccc(OC)cc2)[C@H]2c3cc(C(=O)N(C)C)n(Cc4ccc(S(C)(=O)=O)cc4)c3C[C@H]2CN1C(=O)c1ccccc1	?	?	?	/	.	/	/	/
Clc1ccc(C2=Nn3c(nnc3-c3n[nH]c4c3CCC4)SC2)cc1Cl	?	.	?	.	1µM	?	15.8µM	?
CC(=O)N1CCN(c2ccc(Nc3nc(C)nc4c3oc3ccccc34)cc2)CC1	.	?	.	?	1µM	.	?	?
COc1ccc(Nc2nc(Nc3ccc(OC)cc3)nc(-n3[nH]c(=O)c(C)c3C)n2)cc1	/	/	/	/	/	?	?	0.501µM
SMILES	TSHR ag	Hsp90 Hop PPI	HEK293 cAMP cs	IkB sig inh	CRE-bla Fsk	CHO tox 24h	CHO tox 40h	CREB luc CRC
CCc1nc(SCC(=O)Nc2ccc3c(c2)OCCO3)c2oc3ccccc3c2n1	/	.	.	.	0.398µM	?	31.6µM	3.98µM
CN(C)c1ncc2nc(-c3cc(F)cc(F)c3)c(=O)n(C[C@H]3CCCO3)c2n1	?	.	?	.[11.4 µM]	?	/	/	/
CC[C@H](C(=O)[C@H](C)[C@H](O)[C@H](C)CCc1ccc(C)c(O)c1C(=O)O)[C@H]1O[C@](CC)([C@@H]2CC[C@@](O)(CC)[C@H](C)O2)C[C@H]1C	.	.	.	?	?	/	/	/
O=C(Nc1ccccc1O)c1cc(S(=O)(=O)N2CCOCC2)ccc1Cl	.	.	.	.	.	.	.	15.8µM
Cc1nn(-c2ccccc2)c2sc(C(=O)N(CC(=O)NC(C)(C)C)Cc3ccco3)cc12	?	.	15.8µM	?	.	?	?	12.6µM
Cc1cccc(-c2nc(SCC(=O)Nc3ccc4c(c3)OCO4)c(-c3ccccc3)[nH]2)c1	/	/	/	.	/	/	/	/
CCNc1nc(NC(C)(C)C)nc(N(C#N)CC)n1	.	.	.	.	?	.	.	1.26µM
C=Cc1cccc(C)c1	.	.	.	.	.	/	/	/
CCOC(=O)c1nnn(-c2nonc2N)c1CNc1ccccc1	.[11.4 µM]	.	.	.	.	/	/	/
COC(=O)NC(/C=C/c1ccco1)[C@@]1(C(=O)OC)CCCC1=O (stereo partly drawn)	.[11.4 µM]	/	.[11.4 µM]	/	/	/	/	/
Cc1ccc(Nc2c3c(nc4ncnn24)CCC3)cc1	.	.	.	.	.	.	.	12.6µM
CCN(C(=O)c1cn(C)c(=O)c2cc(OC)c(OC)cc12)c1ccccc1C	.[11.4 µM]	?	.	.	?	.	.	5.01µM
COc1cc(-c2nnc3sc(C4CCCCC4)nn23)cc(OC)c1OC	?	.	?	.	1µM	?	?	0.126µM
COc1ccc(Nc2nc3c(S(=O)(=O)c4ccccc4)nnn3c3ccc(Cl)cc23)c(OC)c1	/	/	/	.	/	/	/	/
CCCNC(=O)c1cc(-c2ccc(O)cc2)on1	.	.	.	?	.	/	/	/
CCc1nc2nc(C)cc(Nc3cccc(C(F)(F)F)c3)n2n1	.	.	.	.	3.98µM	.	.	12.6µM
CC(C)(C)c1ccc(-c2nnc(SCc3ccc(Cl)cc3)n2-c2cccc(C(F)(F)F)c2)cc1	.[11.4 µM]	.[11 µM]	.[11.4 µM]	.[11.4 µM]	.[7.6 µM]	/	/	/
CC(C)c1ccccc1N1CC(C(=O)O)CC1=O (stereo not drawn)	.	.	.	.	?	/	/	/
COc1ccc(CNS(=O)(=O)c2ccc(N3CCCCS3(=O)=O)cc2)cc1	/	/	/	.	/	/	/	/
CCOc1ccc(C2c3c(oc4ccccc4c3=O)C(=O)N2c2ccc(C)cn2)cc1OC (stereo not drawn)	.	.	.	.	2µM	.	.	10µM
O=S(=O)(c1ccc2c(c1)OCCO2)N1CCC(O)(c2ccc(Cl)cc2)CC1	.	.	.	.	.	.	.	?
C=CCNc1nc(Nc2ccc(OC)cc2OC)nc(OCC)n1	/	.	.	.	5.01µM	.	.	10µM
CSc1nnc2c3ccccc3n(CCc3ccccc3)c2n1	?	.[11 µM]	3.98µM	.	0.0158µM	?	?	3.16µM
